“And” between values parts separate entries of the source, which are not always exact repeats. Identical values can stand only once. Unmarked numbers belong to inactive results. Results filed as inconclusive are left out. Entries that show only a call come without a potency. The source made the active and inactive calls. Unless noted, calls follow the shape of the dose curve; as a rule, active = well fitted curve in the direction sought with a large enough effect; inconclusive = small, poorly fitted or top-dose-only effect, or another doubt; inactive = no such curve, though single readings can be large; an effect the other way counts as inactive or inconclusive.
How the values were obtained:
[1] = qHTS assay for small molecule disruptors of the mitochondrial membrane potential - 5 hr assay (AID 651755; calls by dose curve; also: nearly all actives have a fitted effect of over 40% in size; also: potency is read from the fitted curve at half-maximal effect)
In short: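 HepG2 cells (2,000/well), attached overnight, exposed to compound 5 hr at 37C, then Mito-MPS dye 30 min. Fluorescence read for monomers (490/535 nm) and aggregates (540/590 nm).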

[2] = qHTS assay for environmental chemicals that activate the Aryl hydrocarbon Receptor (AhR) signaling pathway (AID 651777); details: 1A2-DRE human hepatoma cells, luciferase, 24 h; activation: hits give high values; also: nearly all actives have a fitted effect of over 15% in size; also: potency is read from the fitted curve at half-maximal effect
In short: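 Stable CYP1A2 promoter/DRE-luciferase human hepatoma line treated 24 hr; One-Glo luminescence, 30 min RT.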

[3] = molecular target: Peroxisome proliferator-activated receptor alpha (Homo sapiens) (UniProt Q07869); assay: qHTS assay for small molecule agonists of the peroxisome proliferator-activated receptor alpha (PPARalpha) signaling pathway (AID 651778); details: PathHunter PPARalpha complementation, chemiluminescence, 6 h; hits give high values
In short: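 Enzyme-fragment complementation assay in which ligand-bound PPARalpha translocates and forms an active enzyme that generates chemiluminescence. Cells were plated overnight, exposed to compound for 6 hr at 37 C, and then given detection reagent for 60 min at room temperature.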

[4] = molecular target: Nuclear receptor ROR-gamma (Homo sapiens) (UniProt P51449); assay: qHTS assay for small molecule antagonists of the retinoid-related orphan receptor gamma (ROR-gamma) signaling pathway (AID 651802); also: nearly all actives have a fitted effect of over 60% in size; also: potency is read from the fitted curve at half-maximal effect
In short: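 Antagonism is scored as a fall in luminescence from a RORE-luciferase reporter in CHO cells expressing ROR under a TET-inducible promoter, measured 16hr after doxycycline induction in the presence of compound.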

[5] = qHTS assay for small molecule agonists of the antioxidant response element (ARE) signaling pathway measured by Nrf2-dependant transcriptional activity (AID 720636; active = well fitted curve in the direction sought with a large enough effect in the repeat runs; an effect the other way counts as inactive or inconclusive;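 also: HepG2 cells with an ARE-driven luciferase reporter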)
In short: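 Reporter gene assay, HepG2 ARE-luc: 16 hr compound, 37 C, 5% CO2; read-out luciferase luminescence.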

[6] = qHTS assay for small molecule antagonists of the retinoid-related orphan receptor gamma (ROR-gamma) signaling pathway - cell viability counter screen (AID 720652; active = well fitted curve in the direction sought with a large enough effect in the repeat runs; an effect the other way counts as inactive or inconclusive;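 also: CHO reporter cells with doxycycline-induced ROR-gamma expression; series mostly up to about 92 µM; compound exposure lasted 16 hr before ATP read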)
In short: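 Cytotoxicity is quantified via intracellular ATP (CellTiter-Glo luminescence) in doxycycline-induced CHO ROR response element-luciferase reporter cells treated with compound for 16 hr at 37 C, 5% CO2.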

[7] = qHTS assay for small molecule agonists of the antioxidant response element (ARE) signaling pathway measured by Nrf2-dependant transcriptional activity - cell viability counter screen (AID 720653; active = well fitted curve in the direction sought with a large enough effect in the repeat runs; an effect the other way counts as inactive or inconclusive); details: ARE-bla HepG2 viability, CellTiter-Glo ATP luminescence, 16 h; hits give low values
In short: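 ARE-bla HepG2 cells treated with compounds for 16 h at 37C; this counter screen measures viability as intracellular ATP by CellTiter-Glo luminescence after 30 min at room temperature.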

[8] = qHTS assay for cell viability of HEK293 cells (AID 743288); details: ATP luminescence (CellTiter-Glo), 18 h, hits give low values; also: nearly all actives have a fitted effect of over 50% in size
In short: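 HEK293 parental, 2,000 cells/well; ≥5 h pre-incubation 37 C; pintool compound addition; 18 h, 37 C; CellTiter-Glo 30 min RT; luminescence read.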

[9] = qHTS assay to identify small molecules that stimulate interleukin-8 (IL-8) secretion (AID 651758; active = well fitted activation curve with a large enough effect in the signal ratio; the % refers to the signal ratio)
In short: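 THP-1 cells (2000/well) exposed to compound 16 h at 37 C; secreted IL-8 then detected by HTRF with cryptate- and XL665-labelled anti-IL-8 antibody pair after 1-3 h at room temperature.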

Sequence of Peroxisome proliferator-activated receptor alpha (Homo sapiens) (Q07869 whole entry, looked up, the tested form may be a part): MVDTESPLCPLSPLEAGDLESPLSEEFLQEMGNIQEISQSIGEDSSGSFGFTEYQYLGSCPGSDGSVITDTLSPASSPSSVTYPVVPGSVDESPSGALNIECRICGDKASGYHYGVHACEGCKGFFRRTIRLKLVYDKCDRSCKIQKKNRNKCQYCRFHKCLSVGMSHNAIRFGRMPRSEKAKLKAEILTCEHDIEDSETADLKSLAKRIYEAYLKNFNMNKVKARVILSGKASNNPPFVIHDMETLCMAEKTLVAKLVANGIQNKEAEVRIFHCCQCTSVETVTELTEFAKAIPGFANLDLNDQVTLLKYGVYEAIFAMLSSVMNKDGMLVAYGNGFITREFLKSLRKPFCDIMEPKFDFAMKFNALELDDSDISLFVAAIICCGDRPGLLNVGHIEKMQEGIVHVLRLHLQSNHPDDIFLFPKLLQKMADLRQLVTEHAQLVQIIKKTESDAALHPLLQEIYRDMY
Sequence of Nuclear receptor ROR-gamma (Homo sapiens) (P51449 whole entry, looked up): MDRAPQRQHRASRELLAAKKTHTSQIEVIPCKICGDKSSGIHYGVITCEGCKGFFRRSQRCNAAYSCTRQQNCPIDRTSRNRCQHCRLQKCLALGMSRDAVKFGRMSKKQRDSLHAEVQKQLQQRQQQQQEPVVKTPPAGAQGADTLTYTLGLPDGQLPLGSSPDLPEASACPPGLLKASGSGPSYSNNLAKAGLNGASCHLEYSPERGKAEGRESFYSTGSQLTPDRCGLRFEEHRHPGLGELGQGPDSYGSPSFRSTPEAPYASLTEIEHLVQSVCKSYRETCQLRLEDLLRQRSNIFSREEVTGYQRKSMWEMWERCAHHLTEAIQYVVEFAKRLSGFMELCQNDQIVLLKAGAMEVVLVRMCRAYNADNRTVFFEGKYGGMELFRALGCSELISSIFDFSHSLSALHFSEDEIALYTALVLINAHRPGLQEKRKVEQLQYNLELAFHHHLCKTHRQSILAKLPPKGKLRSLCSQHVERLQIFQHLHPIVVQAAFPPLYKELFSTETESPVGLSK

CCN(CC)c1cccc(O)c1
Potency [1]: inactive | activation [2]: 4.44% | max response [3]: -5.23% | Potency [4]: inactive | outcome [5]: inactive | Potency [6]: inactive | max response [7]: 5.34% | max response [8]: -2.87%

CCCCC/C=C/C=C/C=O
Potency [1]: inactive | activation [2]: 0.997% and -0.836% | max response [3]: -2.99% and -1.24% | Potency [4]: 33.5 µM (active) | outcome [5]: inactive | max response [7]: -0.854% and -5.85% | max response [8]: -1.02%

Nc1cc(S(=O)(=O)O)ccc1O
Potency [1]: inactive | Potency [9]: inactive | activation [2]: -0.613% | max response [3]: -7.35% | Potency [4]: inactive | outcome [5]: inactive | Potency [6]: inactive | max response [8]: -1.98%

CCOc1ccc(NC(C)=O)cc1N
Potency [1]: inactive | Potency [9]: inactive | Potency [4]: inactive | outcome [5]: inactive | Potency [6]: inactive | max response [7]: -8.42% | max response [8]: -2.43%

O=C(O)c1ccc(Cl)cc1Cl
Potency [1]: inactive | activation [2]: -0.705% | max response [3]: -5.53% | Potency [4]: inactive | outcome [5]: inactive | Potency [6]: inactive | max response [7]: -0.648% | max response [8]: 4.16%

C=CC(=O)NC(C)C
Potency [1]: inactive | Potency [9]: inactive | activation [2]: -0.429% | max response [3]: -6.08% | outcome [5]: inactive | Potency [6]: inactive | max response [7]: -7.91% | max response [8]: -0.14%

CCNc1cc(O)ccc1C
Potency [1]: inactive | activation [2]: 6.45% | max response [3]: -6.44% | Potency [4]: inactive | outcome [5]: inactive | max response [8]: 2.21%

O=C1OC(=O)c2cc([N+](=O)[O-])ccc21
Potency [1]: inactive | Potency [9]: inactive | activation [2]: -0.234% | max response [3]: -4.48% | Potency [4]: inactive | outcome [5]: inactive | max response [7]: -1.02% | max response [8]: -5.72%

Cc1cccc(C(=O)O)c1
Potency [1]: inactive | activation [2]: 0.807% | max response [3]: -3.59% | Potency [4]: inactive | outcome [5]: inactive | Potency [6]: inactive | max response [7]: -0.706% | max response [8]: 2.24%

CCCCCCCCCCCCC1CO1 (stereo unspecified)
Potency [1]: inactive | activation [2]: 0.974% | max response [3]: -4.01% | Potency [4]: inactive | outcome [5]: inactive | Potency [6]: inactive | max response [7]: 1.04% | max response [8]: -4.83%

CC(C)(O)CCC(C)(C)O
Potency [1]: inactive | activation [2]: 1.58% | Potency [4]: inactive | outcome [5]: inactive | Potency [6]: inactive | max response [8]: 2.13%

O=C1NC(=O)c2cc([N+](=O)[O-])ccc21
Potency [1]: inactive | activation [2]: -0.349% | max response [3]: -3.3% | Potency [4]: inactive | outcome [5]: inactive | max response [8]: -4.71%

CCCCC(CC)COC(=O)CCCCC(=O)OCC(CC)CCCC (stereo unspecified)
Potency [1]: inactive | activation [2]: -0.729% and -3.02% | max response [3]: -4.18% and -1.05% | outcome [5]: inactive | Potency [6]: inactive | max response [7]: 11.7% and -4.79% | max response [8]: -4.22% and -9.58%

O=[N+]([O-])c1cccc(Cl)c1
Potency [1]: inactive | activation [2]: 0.317% | max response [3]: -3.34% | Potency [4]: inactive | outcome [5]: inactive | Potency [6]: inactive | max response [8]: -0.245%

NC=O
Potency [1]: inactive | activation [2]: 1.58% | Potency [4]: inactive | outcome [5]: inactive | Potency [6]: inactive | max response [7]: 6.13% | max response [8]: -0.0358%

CN(C)c1cccc(O)c1
Potency [1]: inactive | activation [2]: 6.91% | max response [3]: -3.12% | outcome [5]: inactive | Potency [6]: inactive | max response [7]: -0.49% | max response [8]: -2.96%

C[C@@H]1CC2(OC[C@]3(C)O[C@H]23)O[C@H]2C[C@@]3(C)[C@@H]4CC[C@H]5C(C)(C)C(O[C@@H]6OC[C@@H](O)[C@H](O)[C@H]6O)CC[C@@]56C[C@@]46CC[C@]3(C)[C@@H]12 (stereo partly specified)
Potency [1]: inactive | activation [2]: -1.5% | max response [3]: 0.712% | Potency [4]: inactive | outcome [5]: inactive | Potency [6]: inactive | max response [7]: -3.07% | max response [8]: -22.4%

CC(=O)c1ccc([N+](=O)[O-])cc1
Potency [1]: inactive | activation [2]: 0.202% | max response [3]: -2.88% | outcome [5]: inactive | Potency [6]: inactive | max response [7]: 19% | max response [8]: 5.77%

CCCC(Cl)CCCC(Cl)CCC(Cl)CCC(Cl)CCC(Cl)CCCC(Cl)CCC (stereo unspecified)
Potency [1]: inactive | activation [2]: -0.261% | max response [3]: -3.72% | Potency [4]: inactive | outcome [5]: inactive | Potency [6]: inactive | max response [7]: -6.05% | max response [8]: 8.25%

Cc1ccc(C#N)cc1
Potency [1]: inactive | activation [2]: 2.83% | max response [3]: 0.216% | Potency [4]: inactive | outcome [5]: inactive | Potency [6]: inactive | max response [7]: 4.38% | max response [8]: -2.64%

NS(=O)(=O)O
Potency [1]: inactive | activation [2]: 0.965% | max response [3]: -1.54% | Potency [4]: inactive | Potency [6]: inactive | max response [8]: 3.9%

O=[N+]([O-])c1cccc(C(F)(F)F)c1
Potency [1]: inactive | Potency [9]: inactive | activation [2]: 0.319% | max response [3]: 2.74% | Potency [4]: inactive | outcome [5]: inactive | Potency [6]: inactive | max response [7]: 14.6% | max response [8]: 0.368%

NC(N)=S
Potency [1]: inactive | activation [2]: 0.321% | max response [3]: -4.91% | outcome [5]: inactive | Potency [6]: inactive | max response [7]: -0.0983% | max response [8]: -3.49%

O=C(O)CNC(=O)c1ccc(CO)o1
Potency [1]: inactive | activation [2]: -1.34% | max response [3]: -5.12% | Potency [4]: inactive | outcome [5]: inactive | Potency [6]: inactive | max response [7]: -15.7% | max response [8]: -5.2%

Nc1cccc([N+](=O)[O-])c1
Potency [1]: inactive | Potency [9]: inactive | max response [3]: -2.36% | Potency [4]: inactive | outcome [5]: inactive | Potency [6]: inactive | max response [7]: 11.8% | max response [8]: -2.77%

C=Cc1ccc(C=C)cc1
Potency [1]: inactive | Potency [9]: inactive | activation [2]: 7.35% | max response [3]: -4.42% | Potency [4]: inactive | outcome [5]: inactive | Potency [6]: inactive | max response [7]: -7.35% | max response [8]: -2.33%

Nc1cc(Cl)c([N+](=O)[O-])cc1O
Potency [1]: 33.5 µM (active) | activation [2]: 6.24% | max response [3]: -6.88% | Potency [4]: inactive | Potency [6]: inactive | max response [7]: -1.27% | max response [8]: -3.32%

Nc1nc2ccccc2[nH]1
Potency [1]: inactive | Potency [9]: inactive | activation [2]: 11.9% | outcome [5]: inactive | Potency [6]: inactive | max response [7]: -4.79% | max response [8]: -5.2%

CC(C)c1ccccc1
Potency [1]: inactive | activation [2]: -1.48% | max response [3]: 3.38% | Potency [4]: inactive | outcome [5]: inactive | Potency [6]: inactive | max response [7]: -7.17% | max response [8]: -0.678%

COc1ccc(N=[N+]([O-])c2ccc(OC)cc2)cc1
Potency [1]: inactive | Potency [2]: 1.12 µM (active) | max response [3]: -3.57% | max response [7]: -28.6% | max response [8]: -5.78%

C[C@@H]1CC2(OC3C[C@@]4(C)C5=CC[C@H]6C(C)(C)C(O[C@@H]7OC[C@@H](O)[C@H](O)[C@H]7O)CC[C@@]67C[C@@]57CC[C@]4(C)C31)OC(O)C1(C)OC21 (stereo partly specified)
Potency [1]: inactive | Potency [9]: inactive | activation [2]: -0.875% | max response [3]: 8.86% | Potency [4]: 21.1 µM (active) | outcome [5]: inactive | max response [8]: -9.95%

CC(=O)c1cc(C)oc1C
Potency [1]: inactive | activation [2]: 0.74% | max response [3]: -8.47% | Potency [4]: inactive | outcome [5]: inactive | Potency [6]: inactive | max response [7]: 1.5% | max response [8]: -13.5%

Cc1ccc(C(=O)O)cc1
Potency [1]: inactive | activation [2]: -0.0785% | max response [3]: 2.54% | Potency [4]: inactive | outcome [5]: inactive | Potency [6]: inactive | max response [7]: 8.21% | max response [8]: -10.4%

OCCO
Potency [1]: inactive | activation [2]: 0.215% | max response [3]: -4.04% | outcome [5]: inactive | Potency [6]: inactive | max response [7]: -3.22% | max response [8]: -10.8%

NC(=O)NC(N)=O
Potency [1]: inactive | activation [2]: 2.56% | max response [3]: -2.74% | Potency [4]: inactive | outcome [5]: inactive | Potency [6]: inactive | max response [7]: -4.93% | max response [8]: -4.97%

Nc1cc(Cl)c(N)c(Cl)c1
Potency [1]: inactive | max response [3]: 1.23% and -1.85% | Potency [4]: inactive | outcome [5]: inactive | Potency [6]: inactive | max response [7]: -6.05% and -8.26% | max response [8]: 3.57% and -5.3%

From PubChem BioAssay (NCATS)
